GPR32 ag: GPR32 (DRV1) agonism, beta-arrestin recruitment. CHO-K1 GPR32 beta-arrestin PathHunter luminescence, 90 min; zero percent set by DMSO-only wells. AID 1346428. 48,000 tested, 2.5% active. activation, % at 76.9 µM;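 active = activation of at least 60% and not above a set upper limit, about 1 call in 100 departs from these limits; inconclusive = activation of 40% to 60%, or above that upper limit; inactive = activation under 40%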
Target sequence (O75388 whole entry, looked up): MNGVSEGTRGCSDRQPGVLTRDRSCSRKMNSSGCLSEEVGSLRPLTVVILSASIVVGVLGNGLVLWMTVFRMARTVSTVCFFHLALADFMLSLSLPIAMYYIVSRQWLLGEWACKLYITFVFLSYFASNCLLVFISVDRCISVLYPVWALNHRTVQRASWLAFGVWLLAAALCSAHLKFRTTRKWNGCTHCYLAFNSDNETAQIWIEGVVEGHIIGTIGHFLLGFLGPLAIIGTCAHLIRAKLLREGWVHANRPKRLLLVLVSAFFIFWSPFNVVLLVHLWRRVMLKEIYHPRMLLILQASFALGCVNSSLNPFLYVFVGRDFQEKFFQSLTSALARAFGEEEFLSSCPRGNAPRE
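GPR32 activation in stably transfected CHO-K1 cells, detected as beta-arrestin recruitment by enzyme-fragment complementation. Compound exposure: 90 min, 37 °C.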
NTMT1 inh: NTMT1 methyltransferase inhibition. Q9BV86. NTMT1 MTase-Glo SAH luminescence, purified enzyme. Potency, µM (titrated, usually from 114 µM), hits mostly inhibitors. 59,000 tested, 2.5% active. AID 1645870; also: nearly all actives have a fitted effect of over 65% in size
Target sequence (Q9BV86 whole entry, looked up): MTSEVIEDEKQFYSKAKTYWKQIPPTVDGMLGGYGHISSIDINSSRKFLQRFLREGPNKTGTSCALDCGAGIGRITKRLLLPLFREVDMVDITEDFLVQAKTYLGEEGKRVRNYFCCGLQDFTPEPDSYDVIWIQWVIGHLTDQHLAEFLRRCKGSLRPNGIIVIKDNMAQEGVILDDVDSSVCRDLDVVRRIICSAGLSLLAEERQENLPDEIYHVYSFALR
GALC G270D up: galactocerebrosidase G270D activity enhancement, cell-based. P54803. 145M-Twi-hGALC-G270D cells (Twitcher mouse brain line with human GALC G270D), HMU-beta-Gal fluorescence, 48 h. Potency, µM (series often up to 57.5 µM), most hits filed as activators. 45,000 tested, 0.1% active; also: nearly all actives have a fitted effect of over 65% in size
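Fluorogenic HMU-b-Gal hydrolysis (0.1 mM final, pH 5.2 citrate-phosphate with 1 mg/mL sodium taurocholate; carbonate stop buffer) measures mutant GALC activity after compound treatment of live 145M-Twi Twitcher brain cells stably carrying human GALC-G270D, with wild-type GALC line alongside; activation sought.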
GALK inhibitor: inhibitors of human galactokinase (GALK) | recombinant GALK, Kinase-Glo ATP luminescence, 1 h | P51570 | 44,000 tested, under 10 active | Potency, µM (doses to about 57.5 µM), hits mostly inhibitors
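Luminescent ATP-depletion readout (Kinase-Glo Plus, 10 min) after 1 h RT reaction of 5 nM GALK, 35 uM ATP, 100 uM galactose, pH 8.0 HEPES buffer. Decreased kinase activity scored as inhibition.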
B2AR arrestin ag: ADRB2 beta-arrestin recruitment; HTLA Tango cells, beta-arrestin recruitment, luciferase luminescence, 18 h; Potency, µM (highest dose often 46.1 µM), usual class: activators; 44,000 tested, under 10 active
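Tango cells (recombinant beta2-AR, beta-arrestin, tTA-driven luciferase), 1500/well in DMEM 1% FBS, treated 18 h at 37 °C with compounds up to 46 µM; luciferin mix added, luminescence read after 15 min; %activity curves fitted and curve-classed.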
PTAP-TSG101 blk: blocks PTAP binding to human TSG101, validation; Q99816; Fluorescence polarization, FITC-PTAP peptide/Tsg101, 20 min; Potency, µM (doses to about 115 µM), most hits filed as inhibitors; 44,000 tested, under 10 active; AID 1347069
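The Tsg101 binding domain, at 10 uM final, is mixed with compound and a FITC peptide bearing the PTAP motif (50 nM final). After 20 min at r.t., polarization is measured; actives defined by CRC class, efficacy cut-off 60% inhibition.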
A number is an active result; 0 = inactive; ? = inconclusive; - = no result given; ! = a repeat was not active; [ ] = remark or other dose. Rows were chosen to be rich in hits. Some 3.6% of all compounds tested hit in one or more screens of this group. Unless noted, calls follow the shape of the dose curve; as a rule, active = well fitted curve in the direction sought with a large enough effect; inconclusive = small, poorly fitted or top-dose-only effect, or another doubt; inactive = no such curve, though single readings can be large; an effect the other way counts as inactive or inconclusive.

SMILES	GPR32 ag	NTMT1 inh	GALC G270D up	GALK inhibitor	B2AR arrestin ag	PTAP-TSG101 blk
COc1ccc(-c2nc(SCC(=O)c3ccc(Br)cc3)n[nH]2)cc1	114	0	0	0	0	0
CCOC(=O)c1ccc(NC(=O)Cn2nc3c4ccccc4n(Cc4cccc(F)c4)cc-3c2=O)cc1	0	79µM	0	?	0	0
CC(C)c1ccccc1-c1ncc(F)c(NCc2ccc(-c3ccn[nH]3)cc2)n1	-	0	-	-	-	-
O=C(O)C(O[C@@H]1O[C@H](CO[C@@H]2O[C@H](CO)[C@@H](O)[C@H](O)[C@H]2O)[C@@H](O)[C@H](O)[C@H]1O)c1ccccc1 (stereo partly drawn)	-	0	-	-	-	-
CC(=O)N1CCCC1c1nc2ccccc2n1Cc1c(F)cccc1Cl (stereo not drawn)	0	89.1µM	0	0	0	0
O=C(Nc1nnc(S(=O)(=O)N2CCCc3ccccc32)s1)c1cccc(Cl)c1	73.8	0	0	0	0	0
Cc1n[nH]c(C)c1S(=O)(=O)N1CCCC(C(=O)Nc2ccc(Cl)cc2)C1 (stereo not drawn)	107	0	0	0	0	0
CCOC(=O)c1cnn(-c2ccc(C(=O)Nc3cc(OC)c(OC)c(OC)c3)cc2)c1N	0	89µM	0	0	0	0
O=C(/C=C/c1cn(CC(O)CN2CCCCCC2)c2ccccc12)c1ccc(Br)cc1 (stereo not drawn)	88	?	0	0	0	0
COc1ccc(OC)c(C(=O)Nc2nc(-c3ccccc3)cs2)c1	-	0	-	-	-	-
COCCN1C(=O)c2ccccc2NC1c1ccc(OC)c(COc2c(C)cc(NC(C)=O)cc2C)c1 (stereo not drawn)	-	0	-	-	-	-
NC(=O)C(CCC(F)(F)F)N(Cc1ccc(-c2ncon2)cc1F)S(=O)(=O)c1ccc(Cl)cc1 (stereo not drawn)	-	0	-	-	-	-
Cc1c(Cl)cccc1NS(=O)(=O)c1ccc(NS(=O)(=O)c2ccc3c(c2)OCCO3)cc1	68	0	0	0	0	0
O=c1cc(COc2ccccc2Cl)nc2scc(-c3ccccc3)n12	86.2	0	0	0	0	0
COc1ccccc1NC(=O)COC(=O)CC(C)(C)CC1=NS(=O)(=O)c2ccccc2N1	?	0	0	0	?	0
CC1OC(OC2C(C)OC(OC3C(OC(=O)/C=C/c4ccc(O)cc4)C(CO)OC(OC4(COC(=O)/C=C/c5ccc(O)cc5)OC(CO)C(O)C4O)C3OC3OCC(O)(CO)C3O)C(O)C2O)C(O)C(O)C1O (stereo not drawn)	-	0[12.6 µM]	-	-	-	-
Nc1nc(Nc2ccc(S(N)(=O)=O)cc2)n(C(=S)Nc2c(F)cccc2F)n1	-	0	-	-	-	-
CCNC(=O)Nc1ccc(Oc2ncnc(N)c2/C=N/OC)cc1Cl	-	0	-	-	-	-
COc1ccc(NC(=O)c2ccco2)cc1NC(=O)COc1cc(C)cc(C)c1	0	0	0	0	0	0
COc1cc(OC)c(NC(=O)Nc2cccc(OCc3cc(=O)n4ccccc4n3)c2)cc1Cl	0	79µM	0	0	0	0
Cc1ccc(C(=O)/C=C/c2cn(CC(O)CN3CCCCCC3)c3ccccc23)cc1 (stereo not drawn)	0	?	0	0	0	0
CCN1CCN(Cc2ccc(-c3cc4c(N[C@H](C)c5ccccc5)ncnc4[nH]3)cc2)CC1	-	22µM	-	-	-	-
Cc1ccc(Cl)cc1-n1ncc2c(NC3CCCCC3)ncnc21	68	0	0	0	0	0
COc1ccc(Cn2c(CO)cnc2SCc2ccc(F)cc2)cc1	?	89µM	0	0	0	0
C[N+](C)(CCOc1ccccc1)Cc1cccs1	0	14.1µM	0	-	-	-
SMILES	GPR32 ag	NTMT1 inh	GALC G270D up	GALK inhibitor	B2AR arrestin ag	PTAP-TSG101 blk
O=C(NCCc1ccccc1)c1c[nH]c2ccc(S(=O)(=O)Nc3ccc(F)cc3F)cc2c1=O	100	0	0	0	0	0
CCOC(=O)c1cnn(-c2ccc(C(=O)Nc3ccc(C(C)=O)cc3)cc2)c1N	0	0	0	0	0	0
Cn1c(=O)n(C)c2cc(N3CCCCC3)c(NC(=O)c3c(F)cccc3F)cc21	118	-	-	0	0	0
CCOc1ccccc1CNC(=O)Cn1nc(N2CCN(c3ccccc3)CC2)ccc1=O	61	0	0	0	0	0
CN(Cc1ccccc1)S(=O)(=O)c1nnc(NC(=O)c2cccc(Cl)c2)s1	67.9	0	0	0	0	0
O=C(NCCc1ccccc1)c1c[nH]c2ccc(S(=O)(=O)Nc3ccccc3F)cc2c1=O	0	0	0	0	0	0
O=S(=O)(Nc1c(F)cccc1F)c1ccc2c(c1)OCCO2	0	0	0	0	0	0
O=c1cc(OCc2ccc(F)cc2)ccn1-c1ccc(OCCN2CCCC2)cc1	-	0	-	-	-	-
Cc1ccc(Cn2cc(C(=O)c3ccc(C)cc3)c(=O)c3ccc(C)nc32)cc1	0	?	0	0	?	0
COc1ccc(NC(=O)c2nnn(CC(=O)Nc3ccc(C)c(C)c3)c2N)cc1OC	91.0	0	0	0	0	0
COc1ccc(OC)c(-c2cc(C(=O)Nc3c(C)nn(Cc4ccc(C)cc4)c3C)no2)c1	0	-	-	0	0	0
CCOC(=O)c1c(Nc2ccccc2)nnc(-c2ccccc2)c1-c1ccccc1	0	0	0	0	0	0
CCCCC1C(=O)N(c2ccccc2)N(c2ccc(O)cc2)C1=O (stereo not drawn)	108.6	?	0	-	-	-
CCc1ccc(NC(=O)CN(c2cc(C)cc(C)c2)S(=O)(=O)c2c(C)[nH]c(=O)[nH]c2=O)cc1	76.5	0	0	0	0	0
COc1cccc(C2c3c(ncn(-c4ccccc4C#N)c3=N)Oc3ccc4ccccc4c32)c1 (stereo not drawn)	-	79µM	-	-	-	-
O=C(Nc1ccc(F)c(C(F)(F)F)c1)Nc1ccc(-c2ccncc2)s1	-	0	-	-	-	-
O=C(CCCCCCC(=O)Nc1ccc([C@H]2O[C@@H](CSc3nc(-c4ccccc4)c(-c4ccccc4)o3)C[C@@H](c3ccc(CO)cc3)O2)cc1)NO	-	42.9µM!	-	-	-	-
CC(C)(CC(=O)OCC(=O)Nc1ccccc1F)CC1=NS(=O)(=O)c2ccccc2N1	111.6	0	0	0	0	0
O=C(Nc1ccc(C(F)(F)F)cc1)C1CCC(CNS(=O)(=O)c2cccc3nsnc23)CC1 (stereo not drawn)	114	0	0	0	0	0
Cc1ccc(NC(=O)COc2ccc(-c3nn(C)c(=O)c4ccccc34)cc2)cc1	0	0	0	0	0	0
Cc1cc(S(=O)(=O)Nc2ccc(O)c(Sc3nc4ccccc4s3)c2)ccc1Cl	101	0	0	0	0	0
CC(=O)N1CCN(c2ccc(OC[C@H]3CO[C@](Cn4ccnc4)(c4ccc(Cl)cc4Cl)O3)cc2)CC1	0	21.5µM!	-	-	-	-
COC1CC(O[C@H]2CC[C@@]3(C)C(=CC[C@]4(O)C3[C@H](OC(C)=O)[C@@H](OC(=O)c3ccccc3)[C@]3(C)[C@@H](C(C)=O)CC[C@@]34O)C2)OC(C)C1OC1CC(OC)C(OC2CC(OC)C(OC3OC(C)C(OC4OC(CO)C(O)C(O)C4O)C(OC)C3O)C(C)O2)C(C)O1 (stereo partly drawn)	-	0[6.45 µM]	-	-	-	-
Cc1ccc(S(=O)(=O)Nc2ccc3nc(-c4ccc(F)cc4)oc3c2)cc1	66.5	0	0	0	0	0

Compound activity (PubChem BioAssay)
